TDP1 block – qHTS Assay for Inhibitors of Tyrosyl-DNA Phosphodiesterase (TDP1); Tyrosyl-DNA phosphodiesterase 1 (Homo sapiens), Q9NUW8; recombinant TDP1, AlphaScreen DNA substrate cleavage; Potency, µM (doses to about 130 µM), for the others: at the highest dose activity change, negative = inhibition, actives largely listed as inhibitors; 350,000 compounds, 0.28% hits; further: potency means the concentration at half of the fitted maximal effect; on the % scale 0 is the no-effect control and ±100 the full control effect; nearly all actives have a fitted effect of over 40% in size
Target sequence (Q9NUW8 whole entry, looked up): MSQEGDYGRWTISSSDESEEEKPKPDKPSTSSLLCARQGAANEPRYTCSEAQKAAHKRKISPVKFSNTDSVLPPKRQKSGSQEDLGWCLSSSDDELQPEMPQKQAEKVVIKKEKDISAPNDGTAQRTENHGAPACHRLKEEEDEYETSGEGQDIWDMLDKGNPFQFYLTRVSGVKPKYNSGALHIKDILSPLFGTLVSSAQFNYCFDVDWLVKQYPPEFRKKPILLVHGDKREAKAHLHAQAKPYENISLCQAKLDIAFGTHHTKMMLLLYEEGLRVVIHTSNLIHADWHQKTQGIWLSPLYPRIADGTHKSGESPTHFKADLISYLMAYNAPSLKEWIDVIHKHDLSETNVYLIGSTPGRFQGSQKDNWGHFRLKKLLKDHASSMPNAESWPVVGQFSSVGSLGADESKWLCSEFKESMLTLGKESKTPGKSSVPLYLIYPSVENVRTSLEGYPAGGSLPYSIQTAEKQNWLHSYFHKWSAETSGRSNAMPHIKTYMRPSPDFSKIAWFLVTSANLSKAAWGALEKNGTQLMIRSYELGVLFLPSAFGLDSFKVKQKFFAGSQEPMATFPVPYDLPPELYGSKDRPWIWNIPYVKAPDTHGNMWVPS
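Steps: enzyme plus compound, 15 min RT; add biotin/phosphotyrosine-FITC oligonucleotide (15 nM final), react 5 min; add donor/acceptor beads (10 ug/ml final), 10 min; read AlphaScreen. Tdp1 at 1 nM final.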
TDP1 cell CPT – qHTS for Inhibitors of human tyrosyl-DNA phosphodiesterase 1 (TDP1): qHTS in cells in presence of CPT; AID 686979, 2013; 420,000 compounds, 12% hits; chicken DT40 Tdp1-/-;hTDP1 cells + 20 nM CPT, ATP luminescence, 48 h; Potency, µM (titrated, usually from 46.2 µM), for the others: at the highest dose activity change, negative = growth inhibition, actives largely listed as inhibitors; further: potency means the concentration at half of the fitted maximal effect; on the % scale 0 is the no-effect control and ±100 the full control effect; nearly all actives have a fitted effect of over 55% in size
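Cell growth measured by CellTiter-Glo luminescence after a minimum 48 h, 37 C compound exposure with 20 nM CPT in Tdp1-knockout DT40 cells stably expressing hTDP1, seeded 400/well; qHTS titration format.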
miR-21 act – qHTS Assay for Modulators of miRNAs and/orActivators of miR-21; HeLa miR-21 FLuc reporter, luciferase, 48 h; Potency, µM (doses to about 38.3 µM), for the others: at the top dose activity change, positive = activation, most hits filed as activators; 340,000 tested, under 10 active;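 further: % of control where 0% means no effect; miR-21 action dims this reporter so a rising signal means less miR-21 action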
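Using DMEM plus 10% FBS, HeLa miR-21-FLuc cells are incubated with test compounds (final up to about 40uM) for 48 hours; firefly luciferase signal is then imaged following reagent-mediated lysis.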
TDP1 cell noCPT – qHTS for Inhibitors of human tyrosyl-DNA phosphodiesterase 1 (TDP1): qHTS in cells in absence of CPT; DT40 Tdp1-/- hTDP1 cells, no CPT, ATP luminescence, 48 h; Potency, µM (doses to about 46.2 µM), without a hit: at the highest dose activity change, negative = growth inhibition, most hits filed as inhibitors; 420,000 compounds, 15% hits; further: potency means the concentration at half of the fitted maximal effect; on the % scale 0 is the no-effect control and ±100 the full control effect; nearly all actives have a fitted effect of over 55% in size
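Growth of hTDP1-complemented DT40 Tdp1-knockout cells is measured by ATP luminescence after at least 48 hr compound exposure at 37 °C, with DMSO substituting for the 20 nM CPT used in the parallel screen.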
uPA generation – qHTS for Inhibitors of Cell Surface uPA Generation; cell surface uPA generation assay, qHTS; Potency, µM (doses to about 38.3 µM), without a hit: at the top dose activity change, negative = inhibition, usual class: inhibitors; 330,000 compounds, 0.31% hits; active means well fitted inhibition curve with a large enough effect; inconclusive means small, poorly fitted or top-dose-only effect; inactive means no such curve, though single readings can be large or run the other way; tested in mouse RAW 264.7 cells; further: potency means the concentration at half of the fitted maximal effect; on the % scale 0 is the no-effect control and ±100 the full control effect; nearly all actives have a fitted effect of over 55% in size
* hit, by the source's call; ? = inconclusive; . = not tested or not shown; [ ] = another dose, or the depositor's remark. This is a sample that favours compounds with a hit; in the whole collection about 16% have one here. Unless noted, the call rests on the fitted dose curve; in most records, active means well fitted curve in the direction sought with a large enough effect; inconclusive means small, poorly fitted or top-dose-only effect, or another doubt; inactive means no such curve, though single readings can be large; an effect the other way counts as inactive or inconclusive.

SMILES | TDP1 block | TDP1 cell CPT | miR-21 act | TDP1 cell noCPT | uPA generation
CC12CCC3C(CC=C4CC(O)CCC43C)C1C/C(=C\N1CCCC1)C2=O (stereo unspecified) | . | . | -3% | . | .
CCOC(=O)c1cccc(NC(=O)NCc2ccc3c(c2)CCN3C(=O)c2ccccc2)c1 | 5% | 16µM* | -1% | 16µM* | .
CC(=O)N1N=C2C3CCN(CC3)C2C1c1ccc(C)cc1 (stereo unspecified) | -3% | 3% | -3% | 1% | -7%
COc1ccc(C2CC(=O)Oc3c2c(=O)oc2ccccc32)c(OC)c1OC (stereo unspecified) | 1% | -12% | -7% | -3% | .
CC/C=C\C[C@@H](/C=C/C=C\C/C=C\C/C=C\CCCC(=O)O)OO | 3% | . | . | . | .
COc1ccc(C(c2nnnn2-c2ccc(OC)cc2)N2CCC(n3c(=O)[nH]c4ccccc43)CC2)cc1 (stereo unspecified) | . | 18µM* | . | 9.2µM* | .
O=C(Nc1ccccc1)N1CCCC2(CCN(C(=O)Oc3ccccc3)CC2)C1 | . | 13% | . | ? | .
Clc1ccc(CSC(Cn2ccnc2)c2ccc(Cl)cc2Cl)cc1 (stereo unspecified) | 8% | ? | ? | 18µM* | -11%
Nc1cccc2ccccc12 | 18% | . | . | . | .
COc1cc(CN2CCN(c3cc(C)ccc3C)CC2)ccc1O | 0% | 7.3µM* | 25% | 7.3µM* | ?
CC(C)(C)c1ccc(CSc2cnn(C(C)(C)C)c(=O)c2Cl)cc1 | . | 0.16µM* | 9% | 0.033µM* | ?
Cc1cc(OCC(=O)N2CCN(CC(=O)N3CCOCC3)CC2)c(C(C)C)cc1Cl | -2% | -24% | . | ? | -24%
CCOC(=O)[C@]12Cc3cc(N(C)C)ccc3[C@H]1N(Cc1ccccc1)C(=O)c1ccccc12 | . | 13µM* | . | 6.5µM* | ?
CCN(CC)CCCOC(=O)C(OC)(c1ccccc1)c1ccccc1 | -2% | -32% | -2% | -2% | -6%
CC(C)c1ccc(NC(=O)Nc2nc(C(N)CCc3ccccc3)cs2)cc1 (stereo unspecified) | . | 5.8µM* | . | 4.6µM* | .
COc1ccc(C2CC(=O)Nc3cc4c(cc32)OCO4)c(OC)c1 (stereo unspecified) | 2% | ? | 28% | 15µM* | .
Cc1ccc(N2C(=O)NC(=O)/C(=C\C=C\c3ccco3)C2=O)cc1C | -5% | 2.6µM* | ? | 5.2µM* | -8%
Cc1ccc(Cn2cccc(C(=O)Nc3ccc4c(c3)OCO4)c2=O)cc1 | 3% | -24% | -5% | -17% | .
CCCC(=O)Nc1ccc(N2CCN(CC)CC2)c(Cl)c1 | 5% | 3% | -7% | ? | 15%
COc1ccc(/C=C2/C(=O)NC(=O)N(Cc3ccco3)C2=O)cc1 | -6% | . | 0% | . | .
COc1ccc(CCNc2nc3c(c(=O)n(C)c(=O)n3C)n2Cc2ccc(F)cc2)cc1OC | 0% | 6.5µM* | 30% | 3.3µM* | .
Cc1ccccc1-n1c(-c2ccco2)nc2ccccc2c1=O | 2% | 12µM* | 3% | 9.2µM* | 11%
COC(=O)C1=C(c2ccc3ccccc3c2)C[C@@H]2CC[C@H]1N2C(=O)NC1CCCCC1 | 1% | ? | . | 16µM* | ?
CCc1cccc(NC(=O)Cn2c(=O)oc3cc(S(=O)(=O)N4CCOCC4)ccc32)c1 | 4% | 23µM* | 12% | 15µM* | ?
CCOC(=O)c1ccccc1N | -1% | 8% | . | -6% | 18%
CCOc1cc2c(cc1OCC)-n1cccc1C(c1ccc(C(C)C)cc1)NC2 (stereo unspecified) | . | 8.2µM* | 30% | 7.3µM* | -6%

Compound activity: PubChem BioAssay, National Center for Advancing Translational Sciences (NCATS)
